Source: PubChem BioAssay
Mot1-301 SUMO – yeast Mot1-301 growth rescue at high temperature, primary screen, SUMOylation pathway inhibitor project, S. cerevisiae, ATP luminescence, 38.5C | hit rate 1% among 320,000 | S. cerevisiae Mot1-301 growth rescue; percent above DMSO median, 100 means doubled | AID 2716, 2010 | growth rescue, % at 18.8 µM;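 active = every valid replicate shows activation above 250% relative to neutral control wells; inactive = the rest, any valid replicate at or below 250%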;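 note: OY570 slx delta 5 strain wells were the positive control but not used for scaling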
FAS TE block – FAS thioesterase domain inhibitors, primary screen, biochemical, fluorescence intensity, uHTS; Fatty acid synthase (Homo sapiens), P49327; recombinant FAS-TE, OMFH fluorogenic substrate, fluorescence endpoint; inhibition, % at 15 µM; hit rate 0.67% among 360,000; AID 602261, 2012;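 active = compounds whose normalised, plate-corrected inhibition of enzyme fluorescence in the single-dose primary screen is 50% or more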;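 note: 0% = DMSO with enzyme and 100% = substrate without enzyme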
CR mimetic SO – reduction of superoxide in aged yeast, primary screen, HTS; S. cerevisiae aged cells, superoxide DHE fluorescence; active compounds read low; superoxide response (% of plate mean), % at 10 µM; hit rate 0.18% among 330,000;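 active = superoxide response under a set limit, about three screen SD below normal, cut at about 65% in these data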;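 note: yeast aged for seven days with compound at 30 °C before DHE staining; 100% = average MFI of all compound-treated wells on the plate with controls excluded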
MPTP inh – mitochondrial permeability transition pore inhibitors, primary screen, biochemical, isolated mouse mitochondria, absorbance. inhibition, % at 10 µM. hit rate 1.4% among 360,000. AID 602449, 2012. Ca2+ swelling absorbance, 30 min;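 active = inhibition of 50% or more, scaled per plate between neutral and stimulator controls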;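 note: 0% = DMSO wells given calcium and 100% = 1 mM EGTA wells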
aDG glyco act – activators of alpha-DG glycosylation, primary screen, uHTS, Pro5-aDG cells, AlphaScreen. alpha-DG glycosylation AlphaScreen (IIH6); 0% Pro5, 100% B10-LARGE cell signal. activation, % at 10 µM. hit rate 0.22% among 360,000. AID 624168, 2012;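 active = activation of at least 8% versus controls, or a plate z-score of at least 8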;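 note: Pro5 are CHO cells carrying HIG-tagged alpha-DG that lacks glycosylation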
H9c2 protect – cardioprotection against H2O2-induced cell death, primary screen, uHTS, H9c2 cells, ATPLite luminescence. H9c2 cardiomyocytes, H2O2 injury protection, 2 h. protection from H2O2 cell death, % at 20 µM. hit rate 0.63% among 360,000. AID 588492, 2011;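 active = compounds giving at least 50% protection of heart cells from peroxide-induced death in the single-dose screen, raw or plate-pattern-corrected value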;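 note: 0% = DMSO wells with peroxide and 100% = DMSO wells without peroxide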
Rh123 counter – fluorescence retest of MPTP screen hits in isolated mitochondria, single concentration; shares compounds with MPTP inh; membrane potential, Rhodamine 123 fluorescence; inhibition, % at 10 µM; hit rate 78% among 5,000; AID 624504, 2012; in the data active = inhibition above about 22%;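 note: 0% = DMSO vehicle and 100% = positive control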
MPTP abs DR – mitochondrial permeability transition pore inhibitors, dose response, biochemical, absorbance, uHTS hits; shares compounds with MPTP inh; isolated mitochondria swelling; IC50, µM; hit rate 58% among 780; AID 651561, 2012; in the data active = IC50 below about 20 µM
MPTP cs DR – fluorescent counter-screen in isolated mitochondria, dose response, counter-screen for MPTP inhibitor project, biochemical, fluorescence, uHTS hits; shares compounds with MPTP inh; isolated mitochondria counterscreen, fluorescence read-out; IC50, µM; hit rate 49% among 780; in the data active = IC50 below about 80 µM
* hit, by the source's call; i = inactive; x = no result given. An excerpt weighted towards active compounds, which were near 3.8% of everything screened.

SMILES	Mot1-301 SUMO	FAS TE block	CR mimetic SO	MPTP inh	aDG glyco act	H9c2 protect	Rh123 counter	others
Cc1ccc(-c2nc(CSc3nc4ccccc4c(=O)n3C)cs2)cc1	-9	19	98	100*	2	-16	45*
CC(/C=N\NC(=O)Cn1c(C)nc2ccccc21)=C\c1ccccc1	-10	-4	102	54*	3	-28	65*
N#CC(C#N)=NNc1ccc(S(=O)(=O)N2CCCCC2)cc1	15	4	106	89*	-1	-13	91*
CC[C@H](C)[C@@H](CN[C@H](C)CNC)NCCC(c1ccccc1)c1ccccc1	-7	-5	97	101*	0	-8	-17	MPTP abs DR=3.8*;MPTP cs DR=>80
COc1ccc(CNC(=O)c2cc(=O)c3ccc(C)c(C)c3o2)cc1	-17	42	72	-1	0	-7	x
CCN(CC)S(=O)(=O)c1ccc2oc(SCC3CN=C(c4ccc(OC)cc4)S3)nc2c1 (stereo not given)	3	16	102	56*	1	-27	10	MPTP abs DR=17*;MPTP cs DR=12*
COc1cccc(NC(=S)NC2CC(C)CC(C)(C)C2)c1 (stereo not given)	x	16	x	64*	1	-13	93*
COc1ccc(NC(=O)CN2c3cccc4cccc(c34)S2(=O)=O)cc1OC	x	-3	x	48	1	-20	x
O=C(CN1CCCCC1)Nc1cc(Cl)ccc1Oc1ccccc1	113	23	101	1	0	-11	x
Cc1ccccc1-c1nc(CN2CCCC(C(=O)NCCCN3CCOCC3)C2)c(C)o1 (stereo not given)	128	-12	94	0	0	12	x
O=C(CSc1nnc(-c2cccnc2)s1)Nc1ccnc2ccccc12	257	-13	94	104*	6	-13	73*
COc1ccc(CN2CCC(CO)(CCOc3ccccc3)CC2)c(OC)c1C	3	-2	90	2	0	4	x
Cc1ccc(O)c(N=Cc2cc(Cc3ccccc3)cc([N+](=O)[O-])c2O)c1	x	10	x	64*	0	28	55*
NC(=O)C1CCCN(C(=O)CN2C(=O)NC(c3ccccc3)(c3ccccc3)C2=O)C1 (stereo not given)	x	-2	x	-1	0	3	x
COc1ccc(NS(=O)(=O)c2ccc3nc(COc4ccc(Cl)c(C)c4)[nH]c3c2)cc1	-2	1	89	67*	1	-14	66*
CCc1ccc(O)c(CNCCNCc2cc(CC)ccc2O)c1	139	-16	101	95*	4	19	4
CC(C)CCCCCCNC(=S)Nc1ccc(S(=O)(=O)N2CCOCC2)cc1	-8	27	101	84*	5	-10	83*
O=C(CSc1ccc([N+](=O)[O-])cn1)Nc1ccccc1N1CCOCC1	-4	22	100	-1	0	2	x
CCCNC(=O)c1ccc2c(=O)c(O)c(-c3ccc(OC)cc3)[nH]c2c1	-1	-9	103	1	0	35	x
Cn1nc(-c2ccccc2)cc1NC(=O)Nc1ccc(C(C)(C)C)cc1	89	12	93	70*	0	-10	74*
COc1cccc(NC(=S)Nc2ccc(Br)cc2Cl)c1	-1	8	98	56*	0	2	69*
COc1cc(CNCc2ccncc2)cc(Br)c1OCc1ccccc1F	62	1	107	94*	2	-14	65*
CC(=O)c1cccc(NC(=O)CSc2nc3ccccc3c(=O)n2CCCN2CCOCC2)c1	17	-3	91	0	0	7	x
CCOC(=O)N1CCC(NC(=O)C2CCCN(Cc3nc(-c4cccc(Cl)c4)oc3C)C2)CC1 (stereo not given)	-16	-2	82	94*	1	-31	51*
COc1ccc(Cl)cc1C(=O)Nc1ccc(NC(C)=O)cc1	13	-1	95	0	1	4	x
SMILES	Mot1-301 SUMO	FAS TE block	CR mimetic SO	MPTP inh	aDG glyco act	H9c2 protect	Rh123 counter	others
CCCS(=O)(=O)NC(=O)C1(C)CCCN(C(=O)c2cccc(Cl)c2)C1 (stereo not given)	x	-1	x	1	0	-2	x
Cc1c(CCC(=O)NC2CC2)c(=O)oc2cc(O)ccc12	2	-6	91	-1	0	5	x
OC(CNCc1ccccc1)COc1ccccc1 (stereo not given)	-3	-6	x	-1	0	4	x
CCn1cc(C(=O)NCc2ccc(Cl)cc2)c(=O)c2cc(S(=O)(=O)N3CCOCC3)ccc21	49	12	105	-2	0	1	x
Fc1ccc(NC(=S)Nc2cc(-c3ccccc3)[nH]n2)cc1Cl	x	20	88	66*	2	-12	82*
O=C(NCc1cccnc1)c1cc(C2CCCN(C(=O)c3cccs3)C2)on1 (stereo not given)	x	-3	x	-1	0	-2	x
COc1ccc(-c2nc3ccc(C(=O)NCCCN4CCOCC4)cc3nc2-c2ccc(OC)cc2)cc1	-13	1	131	84*	0	22	-2	MPTP abs DR=4.9*;MPTP cs DR=>80
O=C(Nc1cccc(Cl)c1)Nc1cc(S(=O)(=O)N2CCCCC2)ccc1Cl	-11	26	112	84*	0	-15	63*
Oc1ccc(Br)cc1/C=N/n1cnc2ccccc21	28	1	109	74*	0	-14	67*
O=C(Nc1ccc(Cl)cc1)NC1CCCCC1	-2	-2	103	17	0	-5	x
O=C1CCCc2cc3c(cc21)CC1(C3)Cc2cc3c(cc2C1)C(=O)CCC3	7	16	124	36	0	-15	x
COc1ccccc1OCCCCOc1ccccc1C(C)=O	-22	12	104	61*	0	-14	61*
O=C(Cc1ccc(S(=O)(=O)N2CCCCC2)s1)Nc1ccc(F)c(F)c1	155	24	104	67*	1	-27	83*
O=C(COC(=O)/C=C/c1cccc(C(F)(F)F)c1)Nc1cccc(S(=O)(=O)NC2=NCCC2)c1	x	1	x	0	0	0	x
COc1ccc(N2CCN(C(=O)CSc3nnc4n3C(C)(C)Cc3ccccc3-4)CC2)cc1	-10	-4	96	17	0	8	x
